Assay results taken from ChEMBL document CHEMBL3988442, “University of Dundee, Small-Polar-MMV Screening Library” (2021).
In all, about 48,000 compounds went through this assay and about 13,000 (27%) showed an effect of 50% or more. The list shows a part of the results.

The compounds below were run on Wolbachia pipientis (assay: Anti-Wolbachia Cell-Based Screen). Conditions: 5 µM.
Type: functional
Design: scale not given: in the data most compounds retested in dose-response had high values

SMILES | Percent Effect
CCOCCC(=O)NC(c1noc(C)n1)c1ccccc1F (stereo not given) | -21.83%
Cc1n[nH]c(C)c1CNc1nc(-c2ccco2)nc2c1CCNCC2 | 0.9084%
COc1cccc(C(=O)N2CCN(CC(O)c3ccccc3)CC2)c1 (stereo not given) | 2.631%
CN1CCN(C(=O)c2csnn2)c2ccccc21 | 10.7%
Cc1ccc(NC(=O)N(C)C)c(C(=O)OCC(=O)NC(C)C(C)C)c1 (stereo not given) | -0.8117%
CN(C)CCn1c(=O)n(C)c(=O)c2ccccc21.Cl | 110%
CNS(=O)(=O)CCNC(=O)c1coc(COc2ccc(F)cc2)n1 | -18.85%
Cc1cc(C)n(CCCN(C)C(=O)[C@H]2CCCO2)n1 | -6.91%
COC(C)c1cccc(NC(=O)N(CCC#N)Cc2ccccn2)c1 (stereo not given) | 1.571%
O=C(NC1CC1)[C@@]12CCO[C@@H]1CCN(Cc1ccc3c(c1)OCO3)C2.O=C(O)C(F)(F)F | 117%
CCc1nc(C)c(C(=O)N2CCNCC2C(=O)Nc2ccc(C)nc2)o1 (stereo not given) | 1.705%
Cc1ccc(NC2CCN(C(=O)COCC(F)(F)F)CC2)nn1 | -5.027%
CC(=O)N1CCCN(C(=O)NCc2cc[nH]n2)CC1 | -2.345%
CC(C)N(C)CC(=O)N1CCCC(n2ccnc2)C1 (stereo not given) | -10.62%
O=S(=O)(CCO)Cc1ccc(OC(F)F)cc1 | -13.52%
COc1cccc(S(=O)(=O)CCN2CCN(CCO)CC2)c1 | 9.306%
CCOCCC(=O)NCC(C)c1ccsc1 (stereo not given) | 1.929%
CCn1c(C)nnc1CN(C)C1CCN(CCc2cccs2)C1 (stereo not given) | -15.8%
CN1Cc2[nH]nc(COCC3CC3)c2C1.O=C(O)C(F)(F)F.O=C(O)C(F)(F)F | -7.545%
CC(=O)N1CCC(C(=O)NC(C)c2cccc(OC(F)F)c2)CC1 (stereo not given) | 11.71%
CCc1nc(C)c(C(=O)N2CCCC(c3noc(C)n3)C2)s1 (stereo not given) | -3.627%
CN(C)c1ncc(-c2c(-c3ccccc3)ncn2C(CO)C(=O)O)cn1 (stereo not given) | -11.25%
CSc1ncccc1C(=O)N1C[C@H]2CC[C@@H]1CN(c1cnccn1)C2 | -13.27%
CCNC(=O)NCc1cccc(N2CC=CC2)c1 | -0.5505%

SMILES | Percent Effect
CNC(=O)CN(C)c1nc(-c2ccc(C(N)=O)cc2)nc2c1CCNC2 | 117.3%
CCOC(=O)C(C)Nc1cccc(COCc2ccco2)c1 (stereo not given) | 114.3%
CCN(Cc1nc2c(cnn2C)c(=O)[nH]1)Cc1ccccc1C | -3.933%
Cc1cnn(-c2cccc(N3CCCC3)n2)c1 | 2.122%
CN1C[C@H](O)[C@]2(CCN(C(=O)NCc3ccccc3)C2)S1(=O)=O | 101.7%
O=C(O)c1cccnc1CN(Cc1ccsc1)C1CC1 | -4.109%
COc1ccc(C)cc1CC(=O)NS(=O)(=O)c1ccc(C(N)=O)cc1 | 115.9%
CCn1cc(CNC(=O)CCc2nnc(-c3ccc(C)s3)o2)cn1 | 1.856%
O=C(CC1CN(Cc2ccccc2)CCO1)Nc1ccccc1F (stereo not given) | -6.692%
COc1cccc2c1OCC(C(=O)N1CCC(NS(C)(=O)=O)CC1)C2 (stereo not given) | 16.61%
CN1CCCc2cc(-c3cncn3CCNC3CCS(=O)(=O)C3)ccc21.Cl (stereo not given) | 82.25%
COCCCNc1cc(C(=O)N2CCOCC2)ccc1C | 15.11%
Cc1cnn(CC2CN(Cc3nnc(C4CC4)n3C)CCO2)c1 (stereo not given) | 99.89%
CC(O)CN1CCN(C(=O)c2cccn2Cc2ccncc2)CC1 (stereo not given) | -5.756%
CCN(CCn1cccn1)Cc1nc(-c2cccc(C)c2)oc1C | -6.378%
O=C(O)c1cc(-c2ccoc2)cc(S(=O)(=O)N2CCSCC2)c1 | 11.83%
Cc1ccc(N2CCN(C(=O)CN3C[C@@H]4CC[C@H]3C4)CC2=O)cc1 | 111.2%
Cc1ccc(-c2nnc(C3CCCN3S(=O)(=O)c3cnn(C)c3C)o2)s1 (stereo not given) | 112%
CCN(C)S(=O)(=O)NCC1(c2ccccc2Br)CC1 | 2.269%
O=C(Nc1ccccc1OC1CCOC1)c1ccon1 (stereo not given) | -7.759%
OC1(CN2CCCC2)COCCN(c2cc(C(F)(F)F)ccn2)C1 (stereo not given) | 99.83%
CN(C)C(=O)c1cn[nH]c1C1CCCN1Cc1nccn1C.O=CO (stereo not given) | 83.24%
O=C(NC1CCCC1)c1cc2c(s1)CCN2C(=O)c1ccccc1 | 94.77%
CC(CNS(=O)(=O)CCCC#N)c1ccsc1 (stereo not given) | -6.761%

SMILES | Percent Effect
Cc1ncsc1CN(C)C(=O)C(CC(C)C)N1CCCCC1=O (stereo not given) | 12.62%
O=C(CN1C(=O)CCC1=O)N1CCOCC1 | -0.7877%
CCn1ncc2c1C(COC)CN(Cc1ccc(C)o1)C2 (stereo not given) | 99.39%
Cc1nnc(NC(=O)CN2CCCC(Cn3cncn3)C2)s1 (stereo not given) | -2.603%
NC(=O)C(NC(=O)Cc1cnn(-c2ccccc2)n1)c1ccccc1 (stereo not given) | -10.55%
COc1ccc(-c2nc3c([nH]2)CCCNC3=O)cc1OC | 96.66%
CC1c2ncc(COCC3CCCC3)n2CCN1S(=O)(=O)N(C)C (stereo not given) | -21.16%
c1cc(-c2noc(-c3cc(C4CC4)on3)n2)cc(N2CCCCC2)n1 | -2.255%
O=C(Cc1c[nH]c(=O)[nH]c1=O)N1CCCCC1CCc1ccccc1 (stereo not given) | -18.96%
Cc1ccc(OCC2CCCN(c3cc(C(N)=O)ccn3)C2)cc1 (stereo not given) | 0.1163%
CO[C@H]1C[C@@H]2CN(C(=O)Cc3ccc(C)s3)C[C@@H]2C1 | 123.2%
CN1CCCC(C(=O)N2CCC(Oc3ccccn3)CC2)C1 (stereo not given) | -2.88%
Cc1cccnc1NCCNC(=O)[C@H]1CNC[C@@H](C(=O)N2CCCC2)C1 | 2.912%
CN1C(=O)C2(CCN(CC3CCC3)C2)c2ccccc21.O=C(O)C(F)(F)F (stereo not given) | 10.05%
COC1CCCN(Cc2nc(Cc3ccccc3F)no2)C1 (stereo not given) | -1.199%
O=C(c1ccc(Br)o1)N1CCN(Cc2ccc(OC(F)(F)F)cc2)CC1 | -3.633%
CCCc1cc(C(=O)N2CCC3(CCCNC3=O)C2)cs1 (stereo not given) | 9.333%
Cc1cccc(CNC(=O)CC2CCN(Cc3ccccn3)CC2)n1 | 99.8%
O=C(c1ccccc1F)N(CCCO)S(=O)(=O)c1cccs1 | 2.629%
FC(F)(F)c1[nH]nc2c1CN(Cc1ccccc1)CC2 | -6.07%
Cc1nc(Cn2nc(C3CCNCC3)n(Cc3ccccc3)c2=O)no1 | -19.55%
CC[C@@H](C)[C@@H](N)C(=O)Nc1cccc(-c2cnc(N)nc2)c1 | 118.7%
Cc1c(C(=O)NCC(C)(C)S(C)(=O)=O)cccc1-c1ccccn1 | 90.41%
CCc1c(C)nc2cc(C3CCN(CCc4ccccc4)C3)nn2c1O (stereo not given) | 76.13%

SMILES | Percent Effect
NC1(CNC(=O)c2cc3ccccc3[nH]2)CCCC1 | 106.9%
Cn1c(CO)cnc1SC(C(N)=O)c1ccccc1 (stereo not given) | -6.292%
O=C(O)C(F)(F)F.O=C(c1cscn1)N1CC[C@@H]2[C@@H]1CCN2C1CCOCC1 | 97.96%
CC(C(=O)NCc1ccnc(N2CCN(C)CC2)c1)n1cccn1 (stereo not given) | -2.51%
CCc1nc(N)nc(N2CCCC3(CCOCC3)C2)c1C | 10.4%
Cc1ccc(CN2CCOCC2)cc1NCc1ccsc1 | -9.351%
COc1c(C)cnc(CN2CCC(N(C)C(=O)C(C)OC)CC2)c1C (stereo not given) | 99.72%
NC(=O)N1CCCC1COC(=O)c1cc(F)ccc1F (stereo not given) | -4.772%
COc1ccc2c(c1)CC(NCc1cccc(NC(C)=O)c1)CC2 (stereo not given) | 5.004%
COc1ccc2[nH]cc(C(=O)N3C[C@@H](O)[C@H](NS(C)(=O)=O)C3)c2c1 | 146.2%
CN(C)S(=O)(=O)N1CCC(Oc2ccccn2)CC1 | -12.57%
c1cnnc(-c2noc(COCC3CCCO3)n2)c1 (stereo not given) | -7.3%
CCOc1ccccc1OCCN(C)Cc1nccn1C | 8.395%
O=C(c1nc2c(s1)CCCN2CC1CC1)N1CCOCC1 | 13.28%
CN(C)C(=O)CN1C[C@@H]2CC[C@H](C1)N(C(=O)CCn1cncn1)C2 | -10.88%
Cc1nccn1-c1ccc(=O)n(CCNC(=O)c2c(F)cccc2Cl)n1 | 122.2%
Cc1ccc(NC(=O)CNc2ccn(CC(N)=O)n2)c(Cl)c1 | 2.31%
COc1ccc2c(=O)n(CC3CCCCN3C)ccc2c1OC (stereo not given) | -25.61%
COc1ccc(CN(C)[C@@H]2CN(C(=O)c3cccs3)C[C@H]2O)cc1 | -2.392%
CCC(C)c1ccc(NC(=O)C2CCN(C(=O)N(C)C)CC2)cc1 (stereo not given) | -1.822%
Cn1cc(C2CCCN2Cc2csc(-c3ccsc3)n2)cn1 (stereo not given) | 2.773%
N#Cc1ccc(N2CCC3(CCC(=O)N3Cc3cccnc3)CC2)nc1.O=C(O)C(F)(F)F.O=C(O)C(F)(F)F | 109.7%
CN(Cc1ccoc1)c1ccc(-c2nccn2C)nn1 | -4.933%
